Sampled rows, rich in hits. Any-hit rate of the full collection: about 11%.
JMJD2A Tudor inh: blocks the human JMJD2A Tudor domain | O75164 | AlphaScreen JMJD2A-Tudor / H3K4me3 peptide binding | Potency, µM (series often up to 114 µM), hits mostly inhibitors | 390,000 compounds, 4.4% hits | AID 504339; further: nearly all actives have a fitted effect of over 50% in size
BAZ2B inh: blocks human BAZ2B; Potency, µM (top dose mostly 114 µM), usual class: inhibitors; 360,000 compounds, 4.4% hits; AlphaScreen BAZ2B-H3K14Ac peptide displacement; Q9UIF8; further: nearly all actives have a fitted effect of over 60% in size
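BAZ2B 50 nM plus b-H3(5-23)K14Ac 50 nM, PBS pH 7.4/0.01% Tween-20, 30 min RT; compound added (max 110 uM), 30 min RT; streptavidin donor/Ni-chelate acceptor beads 10 ug/mL final, 20 min dark; AlphaScreen read.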
HP1b chromo inh: HP1-beta chromodomain-methylated histone interaction inhibition; P83916; AlphaScreen HP1-beta / biotin-H3K9me3 peptide binding; Potency, µM (titrated, usually from 114 µM), actives largely listed as inhibitors; 390,000 compounds, 0.56% hits; AID 540317; further: nearly all actives have a fitted effect of over 70% in size
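Compound inhibition of the preformed complex between 50 nM HP1-beta and 50 nM biotinylated H3K9me3 peptide was read by AlphaScreen. Buffer was PBS pH 7.4 with 0.01% Tween-20. Incubations ran 30 min at room temperature, with 10 ug/mL donor/acceptor beads.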
L3MBTL1 block: inhibitors of human L3MBTL1. AID 485360. Q9Y468. AlphaScreen L3MBTL1–H3K9me1 peptide binding. Potency, µM (highest dose often 57.1 µM), most hits filed as inhibitors. 230,000 compounds, 0.66% hits; further: nearly all actives have a fitted effect of over 60% in size
Target sequence (Q9Y468 whole entry, looked up): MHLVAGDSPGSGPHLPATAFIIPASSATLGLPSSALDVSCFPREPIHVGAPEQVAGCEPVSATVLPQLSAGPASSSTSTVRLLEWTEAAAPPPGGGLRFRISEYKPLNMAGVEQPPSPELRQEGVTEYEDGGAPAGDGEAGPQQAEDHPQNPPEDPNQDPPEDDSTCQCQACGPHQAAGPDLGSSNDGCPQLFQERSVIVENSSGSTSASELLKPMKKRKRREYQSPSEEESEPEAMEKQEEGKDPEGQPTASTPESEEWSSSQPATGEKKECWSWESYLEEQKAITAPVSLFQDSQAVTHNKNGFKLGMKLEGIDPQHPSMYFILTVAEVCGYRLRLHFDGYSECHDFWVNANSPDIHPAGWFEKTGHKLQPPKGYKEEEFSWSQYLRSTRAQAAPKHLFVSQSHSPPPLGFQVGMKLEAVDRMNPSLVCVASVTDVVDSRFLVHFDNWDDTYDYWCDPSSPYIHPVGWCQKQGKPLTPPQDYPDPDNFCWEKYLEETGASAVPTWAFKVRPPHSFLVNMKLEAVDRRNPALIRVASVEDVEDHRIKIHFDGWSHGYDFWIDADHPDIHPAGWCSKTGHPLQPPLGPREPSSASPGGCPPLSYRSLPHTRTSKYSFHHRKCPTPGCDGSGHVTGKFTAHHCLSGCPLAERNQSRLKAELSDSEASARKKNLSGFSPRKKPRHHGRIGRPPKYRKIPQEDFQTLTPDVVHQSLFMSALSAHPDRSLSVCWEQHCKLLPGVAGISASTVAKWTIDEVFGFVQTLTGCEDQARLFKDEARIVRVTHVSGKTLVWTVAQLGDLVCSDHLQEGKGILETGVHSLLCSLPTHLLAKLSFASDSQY
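Displacement of a biotinylated histone H3(1-15) peptide monomethylated at Lys9 (75 nM) from L3MBTL1 (50 nM) was measured by AlphaScreen after a 30 min room-temperature compound incubation; cefsulodin titration served as intraplate control.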
G9a block: inhibitors of human histone lysine methyltransferase G9a; Q96KQ7; G9a H3K9 monomethylation, AlphaScreen, 2 h; Potency, µM (series often up to 102 µM), actives largely listed as inhibitors; 350,000 compounds, 8.8% hits; AID 504332; further: nearly all actives have a fitted effect of over 75% in size
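AlphaScreen read-out: biotin-H3K9 peptide (500 nM) methylation by 20 nM enzyme with 20 uM SAM, 2 h at room temperature after 15 min compound preincubation; anti-monomethyl H3K9 antibody plus donor/acceptor beads, 10 min dark.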
Numbers stand for hits; . = inactive; ? = inconclusive; / = no result shown; [ ] = another dose, or the depositor's remark. The call rests on the fitted dose curve; in most records, active means well fitted inhibition curve with a large enough effect; inconclusive means small, poorly fitted or top-dose-only effect; inactive means no such curve, though single readings can be large or run the other way.

SMILES	JMJD2A Tudor inh	BAZ2B inh	HP1b chromo inh	L3MBTL1 block	G9a block
O=C(O)c1ccc(-c2sc(Nc3ccccc3)n[n+]2-c2ccc(F)cc2)cc1	.	.	.	.	39.8µM
CSc1sc2ccccc2[n+]1CCCS(=O)(=O)[O-]	89.1µM	.	.	.	10µM
COc1ccc(Nc2nc(-c3sc(C)nc3C)cs2)cc1	?	50µM	?	.	/
CNC(=O)C1CCCN(c2nnc(C)c3c(C)n(-c4ccccc4)nc23)C1 (centres undefined)	.	.	.	/	.
Cc1ccc(C(=O)C2=C(O)C(=O)N(Cc3cccnc3)C2c2ccc(Br)cc2)o1 (centres undefined)	.	.	.	/	?
COc1ccc(C2C(C(C)=O)=C(O)C(=O)N2c2nc3ccccc3s2)cc1OC (centres undefined)	?	.	.	/	50µM
NC(=O)CC(NC(=O)c1cccc(Br)c1)c1ccc(N2CCCCCC2)c([N+](=O)[O-])c1 (centres undefined)	?	?	.	.	/
COc1ccc(Cn2c(=O)[nH]c3cc(C(=O)N4CCN(c5cc(Cl)ccc5C)CC4)ccc3c2=O)cc1	.	.	.	/	.
OC(CCN1CCCCC1)c1ccc(-c2ccccc2)cc1 (centres undefined)	.	.	.	/	.
Nc1c(C(=O)NCc2cccs2)nnn1CC(=O)Nc1cccc(F)c1	.	/	.	/	.
O=c1[nH]c2ccccc2nc1/C=C/c1ccc(Cl)cc1	10µM	.	.	/	.
CC(=O)Nc1nonc1-c1nnc(SCC(=O)Nc2cccc(F)c2)n1-c1ccccc1	.	.	.	/	.
CCOc1ccc(-c2nnc(SCC(=O)NCc3ccc(Cl)cc3)o2)cc1	.	?	.	/	.
Cc1ccccc1N1C(=O)CC(Nc2ccc3c(c2)OCO3)C1=O (centres undefined)	.	?	.	.	40µM
O=C(NCC(c1ccco1)N1CCCCC1)c1ccc2c(c1)S(=O)(=O)c1ccccc1C2=O (centres undefined)	?	?	.	/	40µM
Nc1nn(-c2ccccc2)c(N)c1N=Nc1ccc2c(c1)OCO2	50µM	32µM	18µM	.	?
CCc1ccc2c(CN3CCN(Cc4ccccc4)CC3)cc(=O)oc2c1	.	.	.	/	70.8µM
C#CCOCCOCCOCCNc1nc(N2CCN(C(=O)[C@H]([C@@H](C)CC)n3cc(CCCCN)nn3)CC2)nc(N2CCN(C(=O)[C@H](CCCCN)n3cc(CCC(=O)O)nn3)CC2)n1	.	.	.	.	.[2.33 µM]
COC(=O)C(Cc1ccc(O)cc1)NC(=O)C(C)NC(=O)c1ccc(C(C)(C)C)cc1 (centres undefined)	.	.	.	/	.
Cc1cc[n+](-c2[nH]c(=O)sc2/C=N/NC([S-])=Nc2ccccc2)cc1C	?	?	?	.	31.6µM
O=C(NCCN1CCCC1)c1ccc(Cn2c(=S)[nH]c3ccc(Br)cc3c2=O)cc1	.	.	.	/	50.1µM
Cc1cccc(-n2c(C)cc(/C=C3\NC(=O)NC3=O)c2C)c1	.	?	.	.	44.7µM
Nc1ccccc1N=Cc1ccc(-c2cccc(Cl)c2)o1	.	.	.	.	?
O=C1/C(=C/c2ccc(F)cc2)SC(=S)N1CC(=O)N1CCCCC1c1cccnc1 (centres undefined)	?	?	.	/	39.8µM
Cc1cc(C)nc(SCC(=O)c2ccc(O)c(O)c2)n1	13µM	?	.	/	1.8µM
SMILES	JMJD2A Tudor inh	BAZ2B inh	HP1b chromo inh	L3MBTL1 block	G9a block
CC(C)c1ccc(NC(=O)C2Cc3ccccc3N2C(=O)c2ccccc2)cc1 (centres undefined)	.	.	.	/	.
COc1ccccc1-c1nnc(C2CCN(S(=O)(=O)c3ccccc3[N+](=O)[O-])CC2)o1	.	.	.	/	40µM
Cc1ccc(-c2nc3cnccn3c2Nc2c(C)cccc2C)o1	?	.	?	.	45µM
CCC(C)NC(=O)c1ccc2c(=O)n3c(nc2c1)CCCCC3 (centres undefined)	.	.	.	/	?
Cc1ccc2sc(N(CCCN(C)C)C(=O)c3ccco3)nc2c1C	?	.	.	/	?
COc1ccc(C(=O)OCC(=O)NC2CC2)cc1S(=O)(=O)N(C)Cc1ccccc1	.	.	.	.	50µM
Oc1c(C(c2ccccc2F)N2CCC3(CC2)OCCO3)sc2nc(-c3ccco3)nn12 (centres undefined)	.	.	.	/	.
CCC(=O)N1c2ccc(S(=O)(=O)CCC(=O)Nc3ccc(OC)cc3OC)cc2CC1C (centres undefined)	?	.	.	/	40µM
CCOc1ccccc1N1CC(c2nc3ccccc3n2CCOc2ccccc2OC)CC1=O (centres undefined)	.	.	.	/	.
